For three molecules, residual activity results are on record in ChEMBL document CHEMBL2218924, “A broad activity screen in support of a chemogenomic map for kinase signalling research and drug discovery” (Biochem J, 2013).

Structures are written as SMILES.

The target of test [1] is Serine/threonine-protein kinase SIK1 (Homo sapiens) (UniProt P57059). The following applies: at 10 µM.
Test [2] has as its target SRSF protein kinase 1 (Homo sapiens) (UniProt Q96SB4). The following applies: at 1 µM.
For test [3] the target is unchanged. As to conditions: at 10 µM.
Test [4] addresses SRSF protein kinase 2 (Homo sapiens) (UniProt P78362). As to conditions: at 1 µM.
The target is the same in test [5]. As to conditions: at 10 µM.
The target of test [6] is Serine/threonine-protein kinase 33 (Homo sapiens) (UniProt Q9BYT3). As to conditions: at 1 µM.
Test [7] shares this target. As to conditions: at 10 µM.
The target of test [8] is Serine/threonine-protein kinase PLK2 (Homo sapiens) (UniProt Q9NYY3). The following applies: at 1 µM.
Test [9] shares this target. The following applies: at 10 µM.
For test [10], the target named is Tyrosine-protein kinase SYK (Homo sapiens) (UniProt P43405). As to conditions: at 1 µM.
Test [11] has the same target. The following applies: at 10 µM.
Test [12] deals with T1, Mitogen-activated protein kinase kinase kinase 7 (Homo sapiens) (UniProt O43318).
T1 sequence (whole entry): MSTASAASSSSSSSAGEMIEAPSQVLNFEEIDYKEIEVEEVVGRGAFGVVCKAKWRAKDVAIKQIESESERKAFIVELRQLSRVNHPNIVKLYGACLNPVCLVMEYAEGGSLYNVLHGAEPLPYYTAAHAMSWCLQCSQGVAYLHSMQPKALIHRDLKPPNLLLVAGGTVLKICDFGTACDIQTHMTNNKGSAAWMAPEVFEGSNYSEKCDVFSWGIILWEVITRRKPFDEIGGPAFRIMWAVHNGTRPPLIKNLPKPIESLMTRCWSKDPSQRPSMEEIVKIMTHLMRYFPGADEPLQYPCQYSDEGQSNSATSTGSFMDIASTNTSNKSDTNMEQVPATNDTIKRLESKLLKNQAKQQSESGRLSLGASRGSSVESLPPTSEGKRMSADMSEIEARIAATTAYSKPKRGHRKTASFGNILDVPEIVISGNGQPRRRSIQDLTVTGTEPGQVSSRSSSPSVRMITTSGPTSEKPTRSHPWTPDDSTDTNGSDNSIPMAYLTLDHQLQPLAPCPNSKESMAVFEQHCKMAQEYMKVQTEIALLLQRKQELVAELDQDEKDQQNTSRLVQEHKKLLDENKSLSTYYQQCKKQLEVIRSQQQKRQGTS
As to conditions: at 1 µM.

The target in test [13] is T1, Mitogen-activated protein kinase kinase kinase 7 (Homo sapiens). The following applies: at 10 µM.
Test [14] deals with T2, Serine/threonine-protein kinase TAO1 (Homo sapiens) (UniProt Q7L7X3).
T2 sequence (whole entry): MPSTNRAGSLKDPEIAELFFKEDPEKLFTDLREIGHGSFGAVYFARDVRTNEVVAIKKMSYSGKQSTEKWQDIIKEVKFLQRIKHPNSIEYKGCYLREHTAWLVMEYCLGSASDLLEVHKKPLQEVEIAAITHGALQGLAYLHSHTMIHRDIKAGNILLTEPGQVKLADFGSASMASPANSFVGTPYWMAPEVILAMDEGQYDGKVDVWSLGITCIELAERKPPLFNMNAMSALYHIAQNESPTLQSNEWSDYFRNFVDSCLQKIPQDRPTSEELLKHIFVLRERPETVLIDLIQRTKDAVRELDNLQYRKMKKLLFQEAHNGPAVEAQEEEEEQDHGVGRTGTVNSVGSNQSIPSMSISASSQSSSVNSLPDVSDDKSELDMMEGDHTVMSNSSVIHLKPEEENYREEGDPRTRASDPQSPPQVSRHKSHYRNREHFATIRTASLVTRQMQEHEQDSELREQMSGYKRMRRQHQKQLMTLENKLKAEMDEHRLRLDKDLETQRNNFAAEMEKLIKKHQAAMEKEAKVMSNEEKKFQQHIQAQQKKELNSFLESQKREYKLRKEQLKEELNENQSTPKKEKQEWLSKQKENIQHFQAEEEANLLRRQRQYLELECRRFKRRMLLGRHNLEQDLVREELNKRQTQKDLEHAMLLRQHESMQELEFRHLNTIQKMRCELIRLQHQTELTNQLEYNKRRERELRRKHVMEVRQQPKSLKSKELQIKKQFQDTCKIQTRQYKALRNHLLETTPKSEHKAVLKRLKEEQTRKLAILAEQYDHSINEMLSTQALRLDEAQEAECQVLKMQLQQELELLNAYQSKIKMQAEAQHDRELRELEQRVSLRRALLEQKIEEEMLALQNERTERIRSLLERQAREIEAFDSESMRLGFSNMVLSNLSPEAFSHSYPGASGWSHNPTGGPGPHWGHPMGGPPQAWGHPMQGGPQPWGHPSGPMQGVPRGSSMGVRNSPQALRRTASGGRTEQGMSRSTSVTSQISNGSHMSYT
The following applies: at 1 µM.

The target of test [15] is T2, Serine/threonine-protein kinase TAO1 (Homo sapiens). As to conditions: at 10 µM.
Test [16] has as its target T3, Serine/threonine-protein kinase TAO2 (Homo sapiens) (UniProt Q9UL54).
T3 sequence (whole entry): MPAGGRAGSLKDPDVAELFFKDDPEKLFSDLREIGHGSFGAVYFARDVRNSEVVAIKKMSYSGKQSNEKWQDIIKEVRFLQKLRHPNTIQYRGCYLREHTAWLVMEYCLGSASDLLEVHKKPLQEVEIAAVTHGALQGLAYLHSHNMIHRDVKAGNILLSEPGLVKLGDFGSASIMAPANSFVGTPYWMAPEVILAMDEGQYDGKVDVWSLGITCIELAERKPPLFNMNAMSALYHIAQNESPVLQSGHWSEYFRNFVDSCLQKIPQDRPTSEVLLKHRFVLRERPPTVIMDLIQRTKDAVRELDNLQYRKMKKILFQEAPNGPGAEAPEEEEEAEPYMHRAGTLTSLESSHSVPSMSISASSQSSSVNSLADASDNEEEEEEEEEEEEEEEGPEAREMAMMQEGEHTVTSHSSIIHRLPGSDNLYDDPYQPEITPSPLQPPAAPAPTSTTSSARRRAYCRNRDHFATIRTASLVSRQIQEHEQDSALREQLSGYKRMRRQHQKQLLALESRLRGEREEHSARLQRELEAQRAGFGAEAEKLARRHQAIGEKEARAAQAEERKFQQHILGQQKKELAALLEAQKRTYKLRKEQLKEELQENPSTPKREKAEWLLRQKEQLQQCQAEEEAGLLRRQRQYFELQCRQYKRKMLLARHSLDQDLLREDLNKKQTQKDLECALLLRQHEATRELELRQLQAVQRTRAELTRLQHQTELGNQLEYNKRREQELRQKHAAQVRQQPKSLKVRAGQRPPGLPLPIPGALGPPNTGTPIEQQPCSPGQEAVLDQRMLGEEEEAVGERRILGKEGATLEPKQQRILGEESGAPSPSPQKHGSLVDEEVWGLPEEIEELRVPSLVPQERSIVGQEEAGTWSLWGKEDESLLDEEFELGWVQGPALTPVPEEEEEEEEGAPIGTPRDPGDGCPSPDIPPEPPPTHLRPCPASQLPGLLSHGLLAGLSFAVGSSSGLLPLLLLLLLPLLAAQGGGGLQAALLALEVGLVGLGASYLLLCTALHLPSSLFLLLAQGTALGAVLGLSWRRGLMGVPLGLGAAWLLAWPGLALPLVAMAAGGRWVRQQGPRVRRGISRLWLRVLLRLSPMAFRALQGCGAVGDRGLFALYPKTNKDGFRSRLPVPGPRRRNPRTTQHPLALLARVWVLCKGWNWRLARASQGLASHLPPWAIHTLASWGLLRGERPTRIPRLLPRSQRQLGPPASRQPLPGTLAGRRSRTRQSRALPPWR
As to conditions: at 1 µM.

Test [17] concerns the target T3, Serine/threonine-protein kinase TAO2 (Homo sapiens). The following applies: at 10 µM.
Test [18] deals with T4, Serine/threonine-protein kinase TAO3 (Homo sapiens) (UniProt Q9H2K8).
T4 sequence (whole entry): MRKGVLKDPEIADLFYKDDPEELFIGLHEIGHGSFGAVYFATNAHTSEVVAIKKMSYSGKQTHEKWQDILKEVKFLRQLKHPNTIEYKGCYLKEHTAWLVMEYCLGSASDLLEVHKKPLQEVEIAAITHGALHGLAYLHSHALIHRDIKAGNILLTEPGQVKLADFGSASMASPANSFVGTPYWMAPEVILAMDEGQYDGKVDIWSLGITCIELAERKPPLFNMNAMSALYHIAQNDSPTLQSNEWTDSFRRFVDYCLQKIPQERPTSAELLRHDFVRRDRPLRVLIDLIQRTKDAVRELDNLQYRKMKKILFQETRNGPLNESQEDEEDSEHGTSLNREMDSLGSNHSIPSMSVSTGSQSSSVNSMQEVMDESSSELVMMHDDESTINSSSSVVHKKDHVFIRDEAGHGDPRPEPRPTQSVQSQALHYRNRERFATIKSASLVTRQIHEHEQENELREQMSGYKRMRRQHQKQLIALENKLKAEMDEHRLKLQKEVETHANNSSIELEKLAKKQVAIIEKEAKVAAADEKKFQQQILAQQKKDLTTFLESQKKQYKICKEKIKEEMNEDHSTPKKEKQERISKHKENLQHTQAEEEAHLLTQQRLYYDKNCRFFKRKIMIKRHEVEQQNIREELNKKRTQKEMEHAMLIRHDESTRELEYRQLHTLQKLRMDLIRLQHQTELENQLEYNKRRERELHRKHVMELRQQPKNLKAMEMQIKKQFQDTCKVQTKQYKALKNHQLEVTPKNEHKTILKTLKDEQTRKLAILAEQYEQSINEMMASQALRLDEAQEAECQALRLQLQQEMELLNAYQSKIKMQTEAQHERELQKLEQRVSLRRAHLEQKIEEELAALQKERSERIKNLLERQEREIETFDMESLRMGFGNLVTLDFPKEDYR
The following applies: at 1 µM.

In test [19] the target is T4, Serine/threonine-protein kinase TAO3 (Homo sapiens). The following applies: at 10 µM.
The target in test [20] is T5, Serine/threonine-protein kinase TBK1 (Homo sapiens) (UniProt Q9UHD2).
T5 sequence (whole entry): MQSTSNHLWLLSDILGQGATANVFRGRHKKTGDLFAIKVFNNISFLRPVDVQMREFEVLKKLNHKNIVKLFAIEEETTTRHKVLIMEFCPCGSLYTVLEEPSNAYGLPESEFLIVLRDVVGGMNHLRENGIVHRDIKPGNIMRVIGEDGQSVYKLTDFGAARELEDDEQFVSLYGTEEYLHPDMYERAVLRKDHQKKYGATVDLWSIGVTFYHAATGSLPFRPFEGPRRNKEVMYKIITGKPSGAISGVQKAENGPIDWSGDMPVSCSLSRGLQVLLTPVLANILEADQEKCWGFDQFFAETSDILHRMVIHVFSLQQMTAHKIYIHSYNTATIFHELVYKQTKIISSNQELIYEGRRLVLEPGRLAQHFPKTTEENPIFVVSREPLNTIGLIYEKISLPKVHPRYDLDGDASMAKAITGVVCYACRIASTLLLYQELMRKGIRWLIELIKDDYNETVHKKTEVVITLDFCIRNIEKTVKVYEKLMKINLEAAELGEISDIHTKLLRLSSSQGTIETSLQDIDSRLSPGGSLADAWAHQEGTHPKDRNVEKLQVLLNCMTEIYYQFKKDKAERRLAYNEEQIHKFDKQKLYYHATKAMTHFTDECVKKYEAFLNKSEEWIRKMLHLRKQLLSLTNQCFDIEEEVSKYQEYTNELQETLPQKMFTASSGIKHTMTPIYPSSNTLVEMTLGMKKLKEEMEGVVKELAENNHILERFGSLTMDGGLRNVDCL
The following applies: at 1 µM.

SRSF protein kinase 1 (Homo sapiens), sequence (Q96SB4 whole entry): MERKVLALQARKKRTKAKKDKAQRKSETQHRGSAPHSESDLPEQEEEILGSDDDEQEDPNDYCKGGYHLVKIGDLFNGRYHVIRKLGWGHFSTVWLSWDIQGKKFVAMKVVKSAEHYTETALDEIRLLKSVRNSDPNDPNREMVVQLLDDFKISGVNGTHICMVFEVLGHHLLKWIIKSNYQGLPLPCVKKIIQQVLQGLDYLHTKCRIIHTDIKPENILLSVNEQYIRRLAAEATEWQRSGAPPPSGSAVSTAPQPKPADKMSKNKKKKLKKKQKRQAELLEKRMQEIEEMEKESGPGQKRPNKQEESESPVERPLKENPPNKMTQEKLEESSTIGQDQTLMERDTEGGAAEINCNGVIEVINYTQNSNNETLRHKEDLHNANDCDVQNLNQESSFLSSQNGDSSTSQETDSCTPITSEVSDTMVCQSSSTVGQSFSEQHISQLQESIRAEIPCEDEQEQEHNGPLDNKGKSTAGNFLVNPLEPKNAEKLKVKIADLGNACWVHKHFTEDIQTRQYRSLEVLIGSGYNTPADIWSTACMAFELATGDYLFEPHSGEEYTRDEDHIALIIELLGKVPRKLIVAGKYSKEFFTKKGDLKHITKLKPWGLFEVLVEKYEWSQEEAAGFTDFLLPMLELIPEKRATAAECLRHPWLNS
Serine/threonine-protein kinase PLK2 (Homo sapiens), sequence (Q9NYY3 whole entry, looked up): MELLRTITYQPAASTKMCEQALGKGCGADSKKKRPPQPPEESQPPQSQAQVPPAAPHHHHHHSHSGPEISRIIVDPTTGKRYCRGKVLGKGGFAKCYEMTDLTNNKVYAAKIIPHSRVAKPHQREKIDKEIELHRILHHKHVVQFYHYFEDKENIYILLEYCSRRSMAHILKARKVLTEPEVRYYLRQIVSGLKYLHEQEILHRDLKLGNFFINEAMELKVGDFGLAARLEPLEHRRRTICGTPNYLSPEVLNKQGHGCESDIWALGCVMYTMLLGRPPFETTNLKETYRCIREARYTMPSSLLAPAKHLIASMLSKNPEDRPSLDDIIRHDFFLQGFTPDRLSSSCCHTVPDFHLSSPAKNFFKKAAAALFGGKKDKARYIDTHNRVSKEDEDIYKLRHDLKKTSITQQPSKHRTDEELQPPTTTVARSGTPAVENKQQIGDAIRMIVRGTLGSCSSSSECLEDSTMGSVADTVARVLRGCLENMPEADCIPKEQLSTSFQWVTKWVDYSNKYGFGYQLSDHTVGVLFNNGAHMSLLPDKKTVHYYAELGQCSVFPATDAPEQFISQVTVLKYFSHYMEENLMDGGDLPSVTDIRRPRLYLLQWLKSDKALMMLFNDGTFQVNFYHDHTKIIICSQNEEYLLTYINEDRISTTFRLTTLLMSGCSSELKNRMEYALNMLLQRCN
SRSF protein kinase 2 (Homo sapiens), sequence (P78362 whole entry, looked up): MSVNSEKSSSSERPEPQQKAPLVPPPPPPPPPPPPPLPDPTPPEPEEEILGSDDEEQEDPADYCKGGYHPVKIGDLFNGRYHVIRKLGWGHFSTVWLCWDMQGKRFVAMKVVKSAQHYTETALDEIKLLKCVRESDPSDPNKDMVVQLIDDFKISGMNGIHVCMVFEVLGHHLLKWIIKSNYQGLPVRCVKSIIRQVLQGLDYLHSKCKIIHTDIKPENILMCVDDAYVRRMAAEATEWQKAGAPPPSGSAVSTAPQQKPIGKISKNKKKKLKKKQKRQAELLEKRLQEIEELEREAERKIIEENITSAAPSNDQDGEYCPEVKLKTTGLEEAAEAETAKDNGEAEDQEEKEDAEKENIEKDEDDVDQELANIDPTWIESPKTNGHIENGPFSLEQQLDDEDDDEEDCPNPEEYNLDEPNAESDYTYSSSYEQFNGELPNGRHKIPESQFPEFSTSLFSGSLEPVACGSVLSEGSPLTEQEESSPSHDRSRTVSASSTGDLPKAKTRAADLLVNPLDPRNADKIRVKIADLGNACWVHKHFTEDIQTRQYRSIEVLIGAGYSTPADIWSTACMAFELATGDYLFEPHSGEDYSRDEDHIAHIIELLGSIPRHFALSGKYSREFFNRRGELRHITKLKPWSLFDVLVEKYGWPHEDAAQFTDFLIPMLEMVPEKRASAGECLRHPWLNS
Serine/threonine-protein kinase 33 (Homo sapiens), sequence (Q9BYT3 whole entry, looked up): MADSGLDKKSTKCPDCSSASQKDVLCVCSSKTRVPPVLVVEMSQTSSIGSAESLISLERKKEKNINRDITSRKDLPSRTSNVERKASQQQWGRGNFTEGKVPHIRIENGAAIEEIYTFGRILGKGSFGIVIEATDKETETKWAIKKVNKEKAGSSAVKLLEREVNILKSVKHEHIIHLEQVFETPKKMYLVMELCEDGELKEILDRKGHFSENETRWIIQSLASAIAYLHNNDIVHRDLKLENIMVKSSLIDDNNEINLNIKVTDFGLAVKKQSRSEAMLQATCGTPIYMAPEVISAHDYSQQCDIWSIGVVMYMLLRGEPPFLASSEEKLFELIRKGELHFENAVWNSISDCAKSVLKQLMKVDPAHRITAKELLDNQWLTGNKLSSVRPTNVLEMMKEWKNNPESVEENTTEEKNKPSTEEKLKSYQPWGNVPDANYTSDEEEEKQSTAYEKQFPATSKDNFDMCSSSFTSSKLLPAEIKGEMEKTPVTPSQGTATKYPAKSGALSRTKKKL
Serine/threonine-protein kinase SIK1 (Homo sapiens), sequence (P57059 whole entry): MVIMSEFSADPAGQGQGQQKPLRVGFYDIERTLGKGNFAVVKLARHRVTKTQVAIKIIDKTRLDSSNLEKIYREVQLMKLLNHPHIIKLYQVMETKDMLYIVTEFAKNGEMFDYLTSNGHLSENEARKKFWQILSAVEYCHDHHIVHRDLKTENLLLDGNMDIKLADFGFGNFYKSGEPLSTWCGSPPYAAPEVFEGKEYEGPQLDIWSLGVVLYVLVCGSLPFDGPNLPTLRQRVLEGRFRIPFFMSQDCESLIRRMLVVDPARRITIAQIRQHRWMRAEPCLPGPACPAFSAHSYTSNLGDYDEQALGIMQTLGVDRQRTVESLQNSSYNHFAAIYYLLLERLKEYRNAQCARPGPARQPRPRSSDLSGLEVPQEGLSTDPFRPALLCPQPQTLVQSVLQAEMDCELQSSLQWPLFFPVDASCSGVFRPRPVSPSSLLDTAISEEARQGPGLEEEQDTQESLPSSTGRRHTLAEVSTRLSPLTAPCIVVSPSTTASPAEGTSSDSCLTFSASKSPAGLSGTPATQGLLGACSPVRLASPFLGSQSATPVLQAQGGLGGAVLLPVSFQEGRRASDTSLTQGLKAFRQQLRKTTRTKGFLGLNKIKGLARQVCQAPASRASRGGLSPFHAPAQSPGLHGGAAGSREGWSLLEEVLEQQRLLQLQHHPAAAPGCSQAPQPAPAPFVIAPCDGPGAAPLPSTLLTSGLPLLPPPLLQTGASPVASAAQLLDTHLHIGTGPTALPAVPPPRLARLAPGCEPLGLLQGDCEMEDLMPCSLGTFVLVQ

Turning to `COc1cccc(-c2cc(=O)c3ccccc3o2)c1N`, the residual activity in test [1] was 124%; in test [2], 104%; in test [3] it was 109%; in [4] it was 104%; in test [5] it was 88%; in test [6], 100%. Further, the residual activity amounted to 97% in test [7]; 108% in test [8]; 104% in test [9]; 104% in test [10]; 113% in test [11]; 101% in test [12]. Also, the residual activity in test [13] was found to be 98%; in test [14], 99%; in test [15], 85%; in test [16], 112%; in [17] it was 92%; in [18] it was 95%. Also, the residual activity in test [19] was found to be 87%; in test [20] it was 97%.
As for `Cc1nc2cc3nc(-c4cccs4)cnc3cc2n1C`, the residual activity in test [1] was 88%; in test [2], 99%; in test [3], 107%; in [4] it was 98%; in [5], 86%; in test [6] it was 106%. The residual activity in [7] turned out to be 100%; in [8], 102%; in [9], 95%; in test [10], 131%; in [11], 93%; in test [12], 96%. The residual activity in test [13] is 100%; in test [14] it was 111%; in test [15], 100%; in [16], 113%; in test [17], 98%; in test [18] it was 98%. Besides, the residual activity in test [19] came to 95%; in [20], 105%.
For the molecule `Nc1cccc(-c2cc3c(Oc4cccc(O)c4)ncnc3[nH]2)c1`, the residual activity in test [1] worked out at 2%; in test [2], 103%; in test [3] it was 80%; in test [4] it was 101%; in [5], 71%; in [6], 90%. Also, the residual activity in test [7] stood at 61%; in test [8] it was 96%; in [9], 65%; in [10], 18%; in test [11], 3%; in [12], 48%. The residual activity in test [13] came to 8%; in [14], 82%; in [15], 39%; in test [16] it was 78%; in test [17], 26%; in test [18] it was 84%. In addition, the figures for the residual activity in test [19] and in test [20] were 37% and 70%, respectively.
